FAS-TE inh: FAS thioesterase (human) inhibition | P49327 | recombinant FAS-TE, OMFH fluorogenic substrate, fluorescence endpoint | inhibition, % at 15 µM | 360,000 tested, 0.67% active | AID 602261;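 active = compounds whose normalised, plate-corrected inhibition of enzyme fluorescence in the single-dose primary screen is 50% or more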;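 also: 0% = DMSO with enzyme and 100% = substrate without enzyme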
NR3A LBD binder: NR3A (human) ligand-binding domain modulation; NR3A LBD differential scanning fluorimetry, Tm shift; 0% = protein alone, 100% = glycine-bound protein; Tm shift relative to glycine control, % at 25 µM; 340,000 tested, 2.5% active;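 active = melting temperature shift of at least 10% of the positive control shift, at one fixed dose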
ADAM17 inh: inhibits human ADAM17; P78536; recombinant ADAM17, EDANS/DABCYL FRET peptide cleavage; inhibition, % at 6.95 µM; 370,000 tested, 0.83% active; AID 720648;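 active = inhibition above the mean of compounds lying between control limits plus 3 SD, set per campaign, cut at about 8.5% in these data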;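 also: 0% = DMSO-only wells as the low control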
aDG glyco act: increases alpha dystroglycan glycosylation; 360,000 tested, 0.22% active; AID 624168; activation, % at 10 µM; Pro5-aDG cells, alpha-DG glycosylation AlphaScreen (IIH6); 0% Pro5, 100% B10-LARGE cell signal;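 active = activation of at least 8% versus controls, or a plate z-score of at least 8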;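 also: Pro5 are CHO cells carrying HIG-tagged alpha-DG that lacks glycosylation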
ADAM10 inh: ADAM10 inhibition, QFRET primary screen; O14672; recombinant ADAM10, EDANS/DABCYL FRET peptide cleavage, 3 h; inhibition, % at 7 µM; 370,000 tested, 0.62% active; AID 720582;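 active = inhibition above a per-campaign cutoff equal to the mean of compounds falling between control-based bounds plus 3 SD, cut at about 20% in these data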;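 also: 0% = DMSO wells while the 100% control is not disclosed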
Target sequence (O14672 214-748 limits assumed): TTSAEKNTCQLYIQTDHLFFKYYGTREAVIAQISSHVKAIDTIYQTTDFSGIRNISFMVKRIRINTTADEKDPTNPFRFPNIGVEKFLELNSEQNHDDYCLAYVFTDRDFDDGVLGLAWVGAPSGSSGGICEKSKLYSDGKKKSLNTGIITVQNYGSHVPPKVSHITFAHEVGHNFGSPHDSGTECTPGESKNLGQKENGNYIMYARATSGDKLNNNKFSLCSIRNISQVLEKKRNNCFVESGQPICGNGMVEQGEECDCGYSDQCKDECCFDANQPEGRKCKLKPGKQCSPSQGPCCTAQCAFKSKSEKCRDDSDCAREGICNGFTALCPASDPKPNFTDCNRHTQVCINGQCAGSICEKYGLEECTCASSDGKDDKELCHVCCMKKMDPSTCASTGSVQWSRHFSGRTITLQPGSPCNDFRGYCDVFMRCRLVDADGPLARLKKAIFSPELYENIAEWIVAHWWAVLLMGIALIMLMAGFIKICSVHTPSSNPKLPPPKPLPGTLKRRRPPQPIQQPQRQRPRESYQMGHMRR
ADAM10 confirm: confirmation of inhibitors of human ADAM10. shares compounds with ADAM10 inh. ADAM10 QFRET peptide cleavage, EDANS fluorescence. inhibition, % at 6.95 µM. 2,100 tested, 1% active. AID 743208;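 active = inhibition above about 20% chosen separately for each screening run, limit read from the data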;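 also: 0% = DMSO wells and 100% = marimastat wells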
ADAM17 counter: counter-screen for ADAM10 exosite inhibitors: inhibitors of human ADAM17; inhibition, % at 6.95 µM; ADAM17 QFRET peptide cleavage, EDANS fluorescence; 2,100 tested, 0.5% active; AID 743214; shares compounds with ADAM10 inh;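 active = mean triplicate inhibition above the solvent-only control wells' mean plus 3 SD, cut at about 12% in these data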;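 also: 0% = DMSO wells and 100% = marimastat wells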
ADAM10 counter: inhibits human ADAM10 in ADAM17 exosite counter-screen; shares compounds with ADAM17 inh; inhibition, % at 6.95 µM; recombinant ADAM10, EDANS/DABCYL FRET peptide cleavage, 3 h; 2,900 tested, 47% active; AID 743256;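 active = mean inhibition over the triplicate runs exceeds the activity threshold set in the earlier primary screen, cut at about 20% in these data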;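 also: 0% = DMSO wells and 100% = marimastat wells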
ADAM17 confirm: confirmation of inhibitors of human ADAM17. AID 743257. 2,900 tested, 65% active. recombinant ADAM17, EDANS/DABCYL QFRET peptide cleavage. shares compounds with ADAM17 inh. inhibition, % at 6.95 µM;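 active = mean inhibition across replicates above the hit cutoff set in the primary screen, cut at about 8.5% in these data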;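 also: 0% = DMSO wells and 100% = marimastat wells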
An asterisk follows results filed as active; . = no result shown. Most compounds without a hit are left out; they make up all but 4% or so of the library.

SMILES	FAS-TE inh	NR3A LBD binder	ADAM17 inh	aDG glyco act	ADAM10 inh	ADAM10 confirm	ADAM17 counter	ADAM10 counter	ADAM17 confirm
CCCc1c(C(=O)N/N=C/c2ccc(-c3ccccc3)cc2)nnn1-c1nonc1N	-6	.	2	0	-8	.	.	.	.
Cc1ccc(NC(=O)CN(C)C(=O)c2cccnc2Nc2cccc(C(F)(F)F)c2)cc1	33	16*	13*	0	36*	10	2	52*	28*
COc1cccc(C(=O)Nc2ccc3c(C)cc(=O)oc3c2)c1	1	10	-28	1	-80	.	.	.	.
O=C(Nc1cccn2nc(COCCO)nc12)C(c1ccccc1)c1ccccc1	-5	.	-3	0	-16	.	.	.	.
Cc1cccc(NS(=O)(=O)c2ccc(C3CCCCC3)cc2)c1	28	0	16*	2	32*	10	4	24*	15*
Cc1cccc(Oc2cc(NC(=O)c3ccccc3)cc([N+](=O)[O-])c2)c1	35	5	9.0*	1	22*	7	2	17	12*
COc1ccc(NC(=O)Cn2nnc(-c3ccccc3)c2COc2ccc3ccccc3c2)cn1	18	.	12*	0	20*	11	4	31*	17*
COc1cccc(C2CC(c3ccc(Br)cc3)=NN2C(=O)c2ccncc2)c1OC (stereo not given)	17	-2	-1	1	-12	.	.	.	.
O=C(Cn1sc2ccccc2c1=O)Nc1ccc(F)cc1	-10	.	-6	0	-15	.	.	.	.
O=C(/C=C1\NC2(CCCC2)Cc2ccccc21)C(=O)N/N=C/c1ccc(O)c(O)c1	11	-3	12*	0	22*	6	4	18	9.4*
CCCn1c(SCC(=O)N2c3ccccc3Sc3ccccc32)nc2ccccc21	46	1	10*	0	26*	3	0	17	11*
CNC(=S)N/N=C/c1ccc(-c2ccc(Cl)c([N+](=O)[O-])c2)o1	22	8	-1	1	-3	.	.	.	.
CN(CC(=O)Nc1ccccc1Cl)C(=O)COC(=O)c1nc(Cl)ccc1Cl	-4	2	0	0	-5	.	.	.	.
CC1CCN(c2ccc(C(=O)NCc3ccco3)cc2[N+](=O)[O-])CC1	12	-7	9.0*	0	23*	1	1	8	7
CNC(=O)[C@@H](NC(=O)[C@H](CC(C)C)[C@H](O)C(=O)NO)C(C)(C)C	.	.	99*	.	95*	100*	102*	106*	102*
C=C(C)C(=O)OCC(O)COc1ccc(C(C)(C)c2ccc(OCC(O)COC(=O)C(=C)C)cc2)cc1 (stereo not given)	25	-13	9.5*	1	35*	8	2	33*	18*
CC(C)(C)n1nnnc1CN1C2CCC1CC(NC(=O)Nc1ccccc1)C2 (stereo not given)	-6	-1	-2	0	-7	.	.	.	.
CN(CC(=O)Nc1ccccc1Br)C(=O)CNC(=O)C1CCCCC1	-6	0	-5	0	-2	.	.	.	.
Cc1cc(OCC(=O)NNC(=O)c2cnccn2)cc(C)c1Cl	1	-1	3	1	0	.	.	.	.
Cn1cccc1C(=O)Nc1ccc(Cl)c(S(=O)(=O)N2CCCCC2)c1	15	-3	17*	0	40*	3	1	10	6
Cc1ccc(NC(=O)c2nc[nH]c2C(=O)N[C@H](C)c2ccccc2)cc1	28	0	13*	0	20*	5	2	20*	11*
COc1ccc(N2CCC(CNC(=S)Nc3cccc(OC)c3)C2)cc1 (stereo not given)	.	.	8.8*	.	20*	3	1	11	11*
Cc1ccc([N+](=O)[O-])cc1-c1[nH]c(-c2ccc(O)c(O)c2)nc1-c1ccccc1	15	6	8.8*	0	21*	6	2	28*	13*
CC(C)C(=O)N1CCN(c2ccccc2NC(=O)COc2ccc(C3CCCCC3)cc2)CC1	25	2	5	0	-5	.	.	.	.
CCc1ccc(NC(=O)CSc2nc3[nH]ncc3c(=O)[nH]2)cc1	-9	-1	-1	-1	-5	.	.	.	.
SMILES	FAS-TE inh	NR3A LBD binder	ADAM17 inh	aDG glyco act	ADAM10 inh	ADAM10 confirm	ADAM17 counter	ADAM10 counter	ADAM17 confirm
CC(=O)C(N=Nc1ccccc1)(Sc1nnc(-c2ccccc2)n1-c1ccccc1)C(C)=O	30	0	14*	-1	26*	4	2	13	10*
O=C(Nc1ccc(S(=O)(=O)N2CCCC2)cc1)c1ccccc1	-4	1	-5	0	-7	.	.	.	.
Cc1ccc(NS(=O)(=O)c2cccc(C(=O)NCc3ccccn3)c2)cc1	0	-1	4	0	6	.	.	.	.
O=C1c2cccc3c([N+](=O)[O-])ccc(c23)C(=O)N1c1ccccn1	-198	2	-4	0	-6	.	.	.	.
CC(O)(c1ccc(F)c(F)c1)c1nc(-c2cccc(C(F)(F)F)c2)cs1 (stereo not given)	50	.	11*	0	26*	11	3	33*	17*
O=C(Nc1nc(COc2ccccc2)cs1)C1CCC1	-3	2	1	1	8	.	.	.	.
O=C(Nc1ccccc1)C1CCCCN1S(=O)(=O)c1ccccc1 (stereo not given)	3	0	-4	0	2	.	.	.	.
COc1ccccc1N(C)S(=O)(=O)c1ccc(C(=O)NNC(=O)c2ccccc2O)cc1	2	-4	9.0*	0	22*	6	3	19	12*

Assay outcomes (PubChem)
